Data taken from PubChem BioAssay.
The source made the active and inactive calls.

Experiments:
[1] = anti-His antibody binders, primary screen, artefact control for SMM control protein annotation, biochemical, small-molecule microarray, 635 nm fluorescence (AID 1128); details: anti-His Alexa647 antibody binding, higher = more signal;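 also: score merges feature fluorescence with signal-to-noise for each printed compound spot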
[2] = tested on: Human papillomavirus type 1a E7 protein (residues 1-88); assay: HPV1a E7 small-molecule binders, primary screen, biochemical, small-molecule microarray, residues 1-88, 635 nm (AID 1129); details: small-molecule microarray binding, fluorescence 635 nm; higher = more signal
[3] = biological target: Focal adhesion kinase 1 (Homo sapiens) (UniProt Q05397); assay: small-molecule microarray binders of FAK, primary screen, biochemical, 635/667 nm fluorescence, BSA, DTT (AID 1130); details: PTK2 binding, 635 nm fluorescence, higher = more signal;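 also: composite of spot emission at 667 nm and signal to noise over triplicate slides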
[4] = tested on: Fibrinogen (Alexa647-labelled); assay: fibrinogen binders on compound microarrays, profiling panel, artefact control for SMM control-protein annotation, biochemical, small-molecule microarray, 635/667 nm fluorescence (AID 1131); details: fibrinogen-A647 binding fluorescence, higher = more signal;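 also: z-score merges 667 nm fluorescence with per-spot signal-to-noise over triplicate slides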
[5] = biological target: Follistatin (Homo sapiens) (UniProt P19883); assay: follistatin binders on small-molecule microarrays, primary screen, biochemical, small-molecule microarray, 635/667 nm fluorescence (AID 1132); details: FST binding, 635 nm fluorescence, higher = more signal
[6] = biological target: Fibroblast growth factor 2 (Homo sapiens) (UniProt P09038); assay: FGF2 binders on small-molecule microarrays, primary screen, biochemical, small-molecule microarray, 635/667 nm fluorescence (AID 1133); details: small-molecule microarray binding, FGF2, fluorescence 635/667; higher = more signal
[7] = mitochondrial membrane potential change in A549 cells, profiling panel, cell-based, JC-1 fluorescence, basal, 24 h, 100 nL (AID 1138); details: higher = more signal;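 also: A549 lung adenocarcinoma cells under basal conditions with no added stimulus; test concentration not given here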
Lefty1 = Lefty1 binders on small-molecule microarrays, primary screen, biochemical, small-molecule microarray, 635/667 nm fluorescence (AID 1139); details: small-molecule microarray binding, fluorescence 635/667; higher = more signal
[8] = tested on: wheat germ agglutinin (Triticum aestivum), Alexa647-labelled; assay: wheat germ agglutinin binders on compound microarrays, profiling panel, artefact control for SMM control-protein annotation, biochemical, small-molecule microarray, 635/667 nm fluorescence (AID 1140); details: WGA-A647 binding, 635 nm fluorescence, higher = more signal;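 also: score merges 667 nm feature emission with signal to noise over triplicate slides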
[9] = biological target: Luciferin 4-monooxygenase (Photinus pyralis) (UniProt P08659); assay: firefly luciferase enzyme inhibitors, primary screen, biochemical, luminescence, purified enzyme, 2006 set (AID 1141); details: SteadyGlo luminescence, 30 min, higher = more signal, called active from +8 up or from −8 down;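 also: cell-free assay with purified firefly luciferase at 100 ng per well in PBS; test concentration not given here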
Sequence of Luciferin 4-monooxygenase (Photinus pyralis) (P08659 whole entry, looked up): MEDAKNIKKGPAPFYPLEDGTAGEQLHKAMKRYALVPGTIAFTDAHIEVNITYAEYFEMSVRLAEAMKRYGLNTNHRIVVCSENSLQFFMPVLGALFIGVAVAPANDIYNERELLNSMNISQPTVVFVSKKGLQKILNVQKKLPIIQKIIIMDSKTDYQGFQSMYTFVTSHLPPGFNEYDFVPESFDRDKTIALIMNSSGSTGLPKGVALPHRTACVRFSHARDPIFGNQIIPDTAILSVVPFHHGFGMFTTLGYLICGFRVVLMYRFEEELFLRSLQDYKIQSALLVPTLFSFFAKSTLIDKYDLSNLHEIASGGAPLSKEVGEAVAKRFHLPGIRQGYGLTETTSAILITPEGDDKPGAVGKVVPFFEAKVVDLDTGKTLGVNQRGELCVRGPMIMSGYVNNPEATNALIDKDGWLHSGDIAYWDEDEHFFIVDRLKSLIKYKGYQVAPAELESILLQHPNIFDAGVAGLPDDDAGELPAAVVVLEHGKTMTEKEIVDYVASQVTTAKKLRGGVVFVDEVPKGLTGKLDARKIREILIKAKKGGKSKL

Sequence of Follistatin (Homo sapiens) (P19883 whole entry, looked up): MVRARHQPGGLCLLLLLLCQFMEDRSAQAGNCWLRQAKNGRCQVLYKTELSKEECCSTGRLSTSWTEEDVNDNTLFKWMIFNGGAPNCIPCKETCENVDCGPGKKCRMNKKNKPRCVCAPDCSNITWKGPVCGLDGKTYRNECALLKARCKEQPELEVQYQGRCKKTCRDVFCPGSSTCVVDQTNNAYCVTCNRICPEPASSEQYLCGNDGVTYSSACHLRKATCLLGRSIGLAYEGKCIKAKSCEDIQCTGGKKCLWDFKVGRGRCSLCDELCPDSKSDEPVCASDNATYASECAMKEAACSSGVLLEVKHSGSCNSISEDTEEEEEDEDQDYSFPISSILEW
Sequence of Focal adhesion kinase 1 (Homo sapiens) (Q05397 whole entry, looked up): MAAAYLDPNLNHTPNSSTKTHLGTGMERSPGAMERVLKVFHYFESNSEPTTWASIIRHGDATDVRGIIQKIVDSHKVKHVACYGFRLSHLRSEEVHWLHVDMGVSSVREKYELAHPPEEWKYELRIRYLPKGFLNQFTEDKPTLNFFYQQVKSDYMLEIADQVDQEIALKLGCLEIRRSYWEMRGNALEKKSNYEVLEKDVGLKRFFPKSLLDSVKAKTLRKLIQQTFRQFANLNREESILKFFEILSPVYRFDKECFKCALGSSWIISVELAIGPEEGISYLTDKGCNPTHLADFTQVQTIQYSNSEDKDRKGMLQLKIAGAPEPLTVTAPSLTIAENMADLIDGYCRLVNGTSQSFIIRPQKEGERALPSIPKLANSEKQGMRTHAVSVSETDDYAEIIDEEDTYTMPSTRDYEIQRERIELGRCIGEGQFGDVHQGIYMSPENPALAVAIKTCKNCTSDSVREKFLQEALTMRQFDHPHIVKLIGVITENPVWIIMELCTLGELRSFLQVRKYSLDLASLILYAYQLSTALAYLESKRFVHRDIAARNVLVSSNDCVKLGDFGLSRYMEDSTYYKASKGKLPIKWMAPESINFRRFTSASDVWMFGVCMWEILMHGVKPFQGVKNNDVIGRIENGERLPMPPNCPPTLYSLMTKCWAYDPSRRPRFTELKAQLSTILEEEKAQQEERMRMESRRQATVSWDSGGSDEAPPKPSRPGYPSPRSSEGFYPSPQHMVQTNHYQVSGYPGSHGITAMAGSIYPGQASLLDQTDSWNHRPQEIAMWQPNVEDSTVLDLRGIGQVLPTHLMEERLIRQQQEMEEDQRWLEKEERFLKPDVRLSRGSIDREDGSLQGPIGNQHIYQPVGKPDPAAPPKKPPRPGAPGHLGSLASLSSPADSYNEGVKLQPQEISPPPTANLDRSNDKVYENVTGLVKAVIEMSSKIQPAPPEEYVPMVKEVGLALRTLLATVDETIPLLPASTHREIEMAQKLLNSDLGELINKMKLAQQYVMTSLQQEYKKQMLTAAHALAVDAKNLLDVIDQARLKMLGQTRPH
Sequence of Fibroblast growth factor 2 (Homo sapiens) (P09038 whole entry, looked up): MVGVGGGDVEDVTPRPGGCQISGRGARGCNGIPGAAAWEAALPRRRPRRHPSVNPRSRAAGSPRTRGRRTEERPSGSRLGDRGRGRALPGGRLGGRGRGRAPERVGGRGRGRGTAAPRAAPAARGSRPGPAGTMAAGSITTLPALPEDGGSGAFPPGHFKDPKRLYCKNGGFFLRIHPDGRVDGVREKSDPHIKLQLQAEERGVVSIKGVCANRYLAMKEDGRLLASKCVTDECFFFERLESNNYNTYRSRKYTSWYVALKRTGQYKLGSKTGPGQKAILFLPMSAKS

Row | SMILES | composite z-score [1] | composite z-score [2] | composite z-score [3] | composite z-score [4] | composite z-score [5] | composite z-score [6] | z-score [7] | composite z-score (Lefty1) | composite z-score [8] | z-score [9]
1 | CCCCCC1=C2CNC(CCC)(C(=O)OC)C=C2C(C)C1=O (stereo not given) | -0.252 | 0.859 | 0.682 | -0.288 | -0.249 | 0.0833 | 0.424 | -0.444 | -0.0925 | 0.443 (inactive)
2 | COCCOC(=O)N1C(=O)[C@@]2(c3cc(C#CCCO)ccc31)[C@H](C(=O)Nc1nc3ccccc3s1)[C@H]1C(=O)O[C@H](c3ccccc3)[C@H](c3ccccc3)N1[C@@H]2c1ccc(OCCO)cc1 | 0.738 | 0.957 | 0.128 | 0.944 | 1.27 | 1.65 | -2.4 | 1.26 | 0.482 | -2.56 (inactive)
3 | CN(C)CCCNC(=O)[C@@]1(C)c2ccccc2C(=O)N(Cc2cc(F)cc(C(F)(F)F)c2)[C@H]1c1ccc(CO)cc1 | -0.731 | -0.358 | 0.63 | -0.0121 | -0.673 | -0.67 | -0.202 | -0.91 | 0.397 | -0.0378 (inactive)
4 | COCCn1c(C(=O)N2CCCC2)cc2c1C[C@H]1CN(C(=O)c3ccccc3)[C@@](Cc3ccc(F)cc3)(C(=O)OC)[C@@H]21 | 0.346 | 1.27 | 1.61 | 1.02 | 0.35 | -0.703 | -0.328 | 0.108 | 0.845 | 3.4 (inactive)
5 | CC(C)C(=C=CC[C@@H](O)c1ccccc1OCCO)CCO | 2.31 | 0.43 | 0.306 | 0.442 | 0.71 | 0.853 | 0.991 | 0.352 | 0.201 | -1.91 (inactive)
6 | COC(=O)[C@@]1(Cc2ccc(OC)cc2)[C@H]2c3cc(C(=O)N(C)C)n(CCN4CNCC4=O)c3C[C@H]2CN1C(=O)c1ccccc1 | 0.492 | 0.803 | 0.598 | 0.151 | -0.589 | -0.294 | 1 | -0.44 | 0.459 | 2.82 (inactive)
7 | C=CCOC(=O)[C@@H]1[C@H]2C(=O)O[C@H](c3ccccc3)[C@H](c3ccccc3)N2[C@H](c2ccc(OCCOC(=O)[C@@H]3C[C@@H]4C(=O)N5CCC[C@H]5C(=O)N4[C@@H]3c3ccc(O)cc3)cc2)[C@@]12C(=O)Nc1ccc(I)cc12 | 0.426 | 1.19 | 0.928 | 0.837 | 1.29 | 1.2 | -1.58 | 0.793 | 0.635 | -0.291 (inactive)
8 | C=CCNC(=O)[C@@H]1[C@H]2C(=O)O[C@H](c3ccccc3)[C@H](c3ccccc3)N2[C@H](c2ccc(OCCO)cc2)[C@@]12C(=O)Nc1ccc(C#CCCO)cc12 | 2.72 | 1.19 | 1.17 | 0.979 | 1.16 | 1.68 | 0.103 | 1.52 | 0.687 | -0.947 (inactive)
9 | COC(=O)[C@@]1(Cc2ccc(OC)cc2)[C@H]2c3cc(C(=O)N(C)C)n(Cc4cccc5ccccc45)c3C[C@H]2CN1C(=O)c1ccccc1 | 1.54 | 1.26 | 0.306 | 1.02 | 0.202 | -0.225 | -0.78 | 0.566 | 1.03 | 0.629 (inactive)
10 | [N-]=[N+]=NCc1ccccc1[C@@H]1OC(c2ccc(OCCCO)cc2)=N[C@]1(CCS(=O)(=O)c1ccccc1)C(=O)NCc1ccccc1 | 1.82 | 1.21 | 0.878 | 0.964 | 1.47 | 1.37 | -0.338 | 1.49 | 1.27 | -0.375 (inactive)
11 | CC(C)(C)C(=O)N[C@@H](c1ccc(Cl)cc1)[C@]1(C)C[C@H]1C1CCCCC1 | 0.893 | 1.21 | 1.19 | 1.02 | 0.279 | -0.386 | 2.63 | -0.775 | 0.537 | 0.542 (inactive)
12 | C=CCOC(=O)[C@H]1[C@@H]2C(=O)O[C@@H](c3ccccc3)[C@@H](c3ccccc3)N2[C@@H](c2ccc(OCCOC(=O)[C@@H]3C[C@@H]4C(=O)N5CCC[C@H]5C(=O)N4[C@@H]3c3cccc(OCCO)c3)cc2)[C@]12C(=O)Nc1ccccc12 | 2.53 | 1.19 | 0.701 | 0.686 | 1.3 | 1.51 | -1.5 | 1.14 | 0.847 | -0.187 (inactive)
13 | CCOC(=O)C[C@H]1[C@H](OC(=O)Cc2ccc3c(c2)OCO3)[C@@H](NC(=O)c2ccc(-c3ccccc3)cc2)c2cc(OCCCO)ccc2N1C(=O)Cc1ccc(OC)cc1 | 0.0923 | 0.516 | 0.165 | 0.872 | 0.518 | 0.28 | 1.24 | 0.475 | 0.415 | -1.11 (inactive)
14 | C=CCC(OC(C)=O)[C@@H]1[C@@H](N(Cc2cccc3ccccc23)C(=O)c2ccc(-c3ccccc3)cc2)c2cc(OCCCO)ccc2N1C(=O)Cc1ccc(OC)cc1 (stereo not given in full) | 0.364 | -0.128 | 0.179 | 0.603 | 0.652 | -0.0199 | 1.06 | 0.246 | 0.281 | 0.912 (inactive)
15 | COc1ccc(CCNC(=O)[C@@]2(C)c3ccccc3C(=O)N(Cc3cc(F)cc(C(F)(F)F)c3)[C@H]2c2ccc(CO)cc2)cc1 | 0.421 | 0.682 | 0.212 | 0.0066 | 0.179 | 0.132 | -0.233 | -0.953 | 0.606 | -0.947 (inactive)
16 | COC(=O)C(CC#Cc1ccc2c(c1)[C@]1(C(=O)N2)[C@H](C(=O)O)[C@H]2C(=O)O[C@H](c3ccccc3)[C@H](c3ccccc3)N2[C@@H]1c1ccc(O)cc1)C(=O)OC | 1.54 | -0.133 | -0.13 | -0.422 | -0.0501 | -0.328 | -0.573 | -0.574 | -0.163 | 0.217 (inactive)
